Abeta yeast res: qHTS for compounds that reverse cellular toxicity of Amyloid beta (A-beta) peptide in yeast: Primary Screen; Potency, µM (highest dose often 46.1 µM), usual class: activators; 0.063% of 410,000 active; AID 1347071, 2019; yeast expressing A-beta42, growth rescue, OD600, 48 h; response scale: 0% DMSO, 100% iron-clioquinol control; further: potency means the concentration at half of the fitted maximal effect; nearly all actives have a fitted effect of over 55% in size
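Growth rescue measured by 600 nm absorbance after 48 h yeast culture at 30 C with compound. Values normalized between DMSO and an equimolar ferric chloride plus clioquinol control.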
aSyn rescue: qHTS of alpha-syn Inhibitors; Yeast expressing alpha-synuclein, growth rescue, BacTiter-Glo, 24 h; Potency, µM (highest dose often 46.1 µM), inactives show top-dose growth rescue (activation), hits mostly activators; 0.14% of 370,000 active; AID 652106, 2013; further: potency means the concentration at half of the fitted maximal effect; % of control where 0% means no effect; nearly all actives have a fitted effect of over 65% in size
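Galactose-induced alpha-syn yeast (OD600=0.02, raffinose-pregrown) + pinned cpd, 24 hr, 30 deg C; growth by BacTiter-Glo luminescence. Growth restoration scores as activation.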
TDP-43 yeast inh: qHTS of TDP-43 Inhibitors; TDP-43 expressing yeast growth rescue, BacTiter-Glo, 24 h; AID 652104, 2013; Potency, µM (series often up to 46.1 µM), inactives show top-dose growth rescue (activation), usual class: activators; 1.8% of 410,000 active; further: potency means the concentration at half of the fitted maximal effect; % of control where 0% means no effect; nearly all actives have a fitted effect of over 50% in size
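Readout is BacTiter-Glo luminescence of cell growth, so inhibitors register as activators. TDP-43-expressing yeast at OD600=0.02 in galactose medium, after raffinose pregrowth to mid-log, were incubated with compound for 24 hr at 30 deg C.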
FUS suppressor: qHTS for Suppressors of FUS Proteinopathy: Primary screen using FUS-linked yeast assay. S. cerevisiae FUS-expressing, growth rescue, OD600, 24 h. Potency, µM (titrated, usually from 76.6 µM), actives largely listed as activators. 0.24% of 390,000 active;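 further: potency means the concentration at half of the fitted maximal effect; plate controls were DMSO vehicle for no effect and reference control for full effect; nearly all actives have a fitted effect of over 55% in size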
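Compound concentration series was pinned onto galactose-induced FUS-expressing yeast seeded at OD 0.005. Plates sat 24hr at 30C; absorbance at 600 nm gave growth. DMSO served as background control.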
CCT chaperon mod: High-Throughput Screening for Modulators of Cytosolic Chaperonin Activity | 0.3% of 360,000 active | purified chaperonin ATPase assay, HTRF ADP detection, 30 min | activity change, % (concentration not given with the values), hits read low | AID 651819, 2012; in the data active means activity change below about -30%; further: on the % scale 0 is the no-effect control and ±100 the full control effect
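We incubate TRiC, 40 or 20 nM final, with library compounds at 76 uM and 10 uM ATP for 30 min at 37 °C. ADP formed is detected with Transcreener HTRF reagents after 30 min at room temperature.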
MmCpn inh: Inhibitors of TCP-1 ring complex (TRiC) of Methanococcus maripaludis (MmCpn): qHTS | Chaperonin Mm-Cpn (Methanococcus maripaludis) | purified Mm-Cpn ATPase, ADP Transcreener TR-FRET | Potency, µM (top dose mostly 76.9 µM), without a hit: at the top dose activity, negative = inhibition, most hits filed as inhibitors | 0.031% of 330,000 active; further: potency means the concentration at half of the fitted maximal effect; on the % scale 0 is the no-effect control and ±100 the full control effect; nearly all actives have a fitted effect of over 80% in size
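TR-FRET (320 nm excitation; 590 and 665 nm emission) reports ADP made from 10 uM ATP by 25 nM enzyme; compounds were preincubated 10 min, reaction run 30 min, both at 37°C.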
Numbers without * were called inactive. Rows were chosen to be rich in hits. Some 2.3% of all compounds tested hit in one or more screens of this group. Unless noted, the call rests on the fitted dose curve; in most records, active means well fitted curve in the direction sought with a large enough effect; inconclusive means small, poorly fitted or top-dose-only effect, or another doubt; inactive means no such curve, though single readings can be large; an effect the other way counts as inactive or inconclusive.

Screening Cc1cc(-n2c(C)cc(C(=O)CCl)c2C)no1 returned Abeta yeast res inactive, aSyn rescue -7.4%, TDP-43 yeast inh 3.55µM*, FUS suppressor inactive, CCT chaperon mod 1.1 and MmCpn inh -0.8%.
O=C(c1ccc(N2CCN(C(=O)c3cccc(F)c3)CC2)cc1)c1cccc(F)c1 was read as Abeta yeast res inactive, aSyn rescue 1.7%, TDP-43 yeast inh inconclusive, FUS suppressor inactive, CCT chaperon mod 2.3 and MmCpn inh 0.8%.
Cc1ccc(-c2cc(-c3nnc(SCC(=O)Nc4ccc(OCc5ccccc5)cc4)n3N)[nH]n2)cc1 was read as FUS suppressor inactive.
`Cc1nnc(SCc2ccc(F)cc2)s1` gave Abeta yeast res inactive, aSyn rescue -1.2%, TDP-43 yeast inh 10.7%, FUS suppressor inactive, CCT chaperon mod -1.5 and MmCpn inh 1.9%.
`CCOC(=S)SCC(=O)Nc1nc(C)c(C)s1` gave Abeta yeast res inconclusive, aSyn rescue -1.0%, TDP-43 yeast inh 22.4µM*, FUS suppressor inactive, CCT chaperon mod -1.1 and MmCpn inh 1.2%.
`O=C(Nc1ccc(F)cc1)OCc1cn(Cc2ccc(Cl)cc2)nn1` gave FUS suppressor inactive.
`O=c1n(Cc2ccccc2)c(O)c2n1Cc1ccccc1N=C2c1ccccc1` gave Abeta yeast res inactive, aSyn rescue -0.2%, TDP-43 yeast inh 11.8%, FUS suppressor inactive and CCT chaperon mod -40.4*.
Screening Cc1cc(NC(=O)c2ccccc2O)nc(C)n1 returned Abeta yeast res inactive, aSyn rescue -11.8%, TDP-43 yeast inh 18.9%, FUS suppressor inactive, CCT chaperon mod -3.5 and MmCpn inh 0.3%.
`O=C(Cc1csc(-c2ccccc2)n1)NCc1ccc(F)cc1` gave Abeta yeast res inactive, aSyn rescue 5.9%, TDP-43 yeast inh inconclusive, FUS suppressor inactive, CCT chaperon mod 0.4 and MmCpn inh inconclusive.
Screening CN1C(=O)/C(=N\OC(=O)c2cccc3ccccc23)c2ccccc21 returned Abeta yeast res inactive, aSyn rescue inconclusive, TDP-43 yeast inh 17.8µM*, FUS suppressor inactive, CCT chaperon mod 1.8 and MmCpn inh -1.7%.
For CC(C)c1nn2c(=O)cc(COC(=O)c3cccc(NC(=O)CCc4ccccc4)c3)nc2s1 the results were Abeta yeast res inactive, TDP-43 yeast inh 0.0% and FUS suppressor inactive.
COc1cccc2c1cc1c(=O)n(CC(=O)N3CCN(c4ccc(Cl)cc4)CC3)nc(C)n12 was read as Abeta yeast res inactive, TDP-43 yeast inh 9.5% and FUS suppressor inactive.
Screening COc1ccc(C#Cc2ccc3c(c2)O[C@H](CN(C)S(=O)(=O)c2ccccc2F)[C@H](C)CN([C@H](C)CO)S3(=O)=O)cc1 returned Abeta yeast res inactive, aSyn rescue -3.5%, TDP-43 yeast inh 26.2%, FUS suppressor 28.2µM* and CCT chaperon mod 1.9.
Screening CC(=O)c1cccc(NC(=O)c2cnn(-c3ccccc3)c2C)c1 returned Abeta yeast res inconclusive, aSyn rescue 0.7%, TDP-43 yeast inh 14.1µM*, FUS suppressor inactive, CCT chaperon mod 1.7 and MmCpn inh 0.2%.
CCCSc1nnc2c(n1)OC(c1sccc1C)Nc1ccccc1-2 (stereo not given) was read as Abeta yeast res inactive, aSyn rescue -15.4%, TDP-43 yeast inh 16.1% and FUS suppressor inactive.
For Cc1cc(C)c(C#N)c(SCC(=O)c2ccc(Cl)cc2Cl)n1 the results were Abeta yeast res inactive, aSyn rescue 1.4%, TDP-43 yeast inh -5.6%, FUS suppressor inactive, CCT chaperon mod 3.0 and MmCpn inh -6.6%.
`CCOC(=O)c1sc(Nc2ccccc2Cl)nc1C` gave Abeta yeast res inactive, aSyn rescue -2.8%, TDP-43 yeast inh 20µM*, FUS suppressor inactive, CCT chaperon mod 0.1 and MmCpn inh -4.2%.
Screening C=CCN1C(=O)[C@H](CC(=O)NCCc2ccccc2OC)[C@@]2(C(=O)OCC)CCCC=C12 returned FUS suppressor inactive.
For CC(=O)Nc1cc(-c2ccccc2N(C)C)cn2c(-c3cccc(C(F)(F)F)c3)cnc12 the results were Abeta yeast res inactive, aSyn rescue inconclusive, TDP-43 yeast inh 25.1µM*, FUS suppressor 31.6µM* and CCT chaperon mod 0.7.
Screening CC1(C(=O)NS(=O)(=O)c2ccccc2)CCN1C(=O)C1(c2ccc(Cl)cc2)CC1 (stereo not given) returned Abeta yeast res inactive, aSyn rescue -1.0%, TDP-43 yeast inh inconclusive, FUS suppressor inactive and CCT chaperon mod -0.4.
Screening O=C(Nc1ccc2c(c1)OCO2)c1cc(C2CCCN(C(=O)CCc3ccccc3)C2)on1 (stereo not given) returned Abeta yeast res inactive, aSyn rescue -4.2%, TDP-43 yeast inh 22.4µM*, FUS suppressor inconclusive and CCT chaperon mod -2.3.
Screening Cc1ccc(Cn2ccnc2SCC(=O)NCc2ccccc2Cl)cc1 returned Abeta yeast res inactive, TDP-43 yeast inh 11.2µM* and FUS suppressor inactive.
`O=C(CCn1nnc(-c2cccs2)n1)N1CCCCC1` gave FUS suppressor inactive.
For Cc1cc(C)n2c(SCc3ccc(C#N)cc3)nnc2n1 the results were Abeta yeast res inactive, aSyn rescue 0.4%, TDP-43 yeast inh 22.4µM*, FUS suppressor inactive, CCT chaperon mod 0.5 and MmCpn inh -0.5%.
Screening CN(C)c1nc(OCCNC(=O)COc2ccc(Cl)cc2Cl)nc(N(C)C)n1 returned Abeta yeast res inactive, aSyn rescue 0.4%, TDP-43 yeast inh 14.1µM*, FUS suppressor inactive, CCT chaperon mod 1.8 and MmCpn inh 1.3%.
Screening CN1CCN(c2ccc(-c3cccc(NC(=O)COc4ccccc4)c3)nn2)CC1 returned Abeta yeast res inactive, aSyn rescue -4.9%, TDP-43 yeast inh 6.1%, FUS suppressor inactive, CCT chaperon mod -2.7 and MmCpn inh -2.7%.
`CC(C)CN1C(=O)[C@@]2(CC(=O)N(C)C2c2ccccc2)c2cc(-n3cc(C(C)(C)O)nn3)ccc21` (stereo not given in full) gave FUS suppressor inactive.
c1ccc(CCNc2ncnc3c2cnn3-c2ccccc2)cc1 was read as Abeta yeast res inactive, aSyn rescue -18.1%, TDP-43 yeast inh 15.8µM*, FUS suppressor inactive, CCT chaperon mod -0.9 and MmCpn inh -3.4%.
For O=C(NC1(C(F)(F)F)C(=O)Nc2c1c(=O)[nH]c(=O)n2-c1ccc(Cl)cc1)c1ccccc1F (stereo not given) the results were Abeta yeast res inactive, TDP-43 yeast inh -5.4% and FUS suppressor inactive.
